# Bioassay records deposited in PubChem BioAssay by National Center for Advancing Translational Sciences (NCATS).
# IDH1 R132H inh – qHTS for Inhibitors of mutant isocitrate dehydrogenase 1 (IDH1): qHTS | Potency, µM (top dose mostly 76.6 µM), actives largely listed as inhibitors | 0.093% of 390,000 active | Isocitrate dehydrogenase [NADP] cytoplasmic (Homo sapiens), O75874 | AID 602179, 2012 | IDH1-R132H enzyme, NADPH consumption, diaphorase/resazurin fluorescence; note: nearly all actives have a fitted effect of over 65% in size
# Target sequence (O75874 whole entry R132H, stated change not applied): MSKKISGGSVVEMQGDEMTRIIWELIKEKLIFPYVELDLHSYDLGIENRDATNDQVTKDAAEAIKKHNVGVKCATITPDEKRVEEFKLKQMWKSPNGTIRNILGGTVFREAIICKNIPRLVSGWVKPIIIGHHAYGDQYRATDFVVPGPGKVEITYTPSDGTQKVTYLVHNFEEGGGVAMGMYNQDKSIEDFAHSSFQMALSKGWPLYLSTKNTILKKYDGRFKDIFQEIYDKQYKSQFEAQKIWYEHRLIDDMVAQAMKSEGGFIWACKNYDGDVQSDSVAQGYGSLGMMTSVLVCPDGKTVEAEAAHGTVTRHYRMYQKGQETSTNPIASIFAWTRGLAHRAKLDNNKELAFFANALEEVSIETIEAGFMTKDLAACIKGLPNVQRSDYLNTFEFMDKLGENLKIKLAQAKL
#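 IDH1-R132H (0.5 ug/mL dispensed) in pH 7.5 Tris buffer was preincubated 30 min with compound, then given a substrate mix of 0.016 mM NADPH and 2 mM alpha-KG for 80 min at room temperature; remaining NADPH was read by diaphorase/resazurin fluorescence.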
# HEK293 tox – qHTS of GLP-1 Receptor Inverse Agonists: Cytotox Screen; 0.13% of 410,000 active; AID 624418, 2012; Potency, µM (series often up to 38.3 µM), usual class: inhibitors; HEK293 cAMP-luciferase reporter cells, luminescence, 24 h;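 note: loss of luciferase light is scored as toxicity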
#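 Quantitative HTS format, 1536 wells, 200 cells/uL seeded. Compounds: 23 nL, 24 h, 37 °C. Detection: luciferase reagent, luminescence at 12 min RT; decreased signal taken as cytotoxic.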
# TrxR1 substrate – qHTS Assay for Substrates of Mammalian Selenoprotein Thioredoxin Reductase 1 (TrxR1): qHTS; Potency, µM (top dose mostly 114 µM); 0.01% of 390,000 active; Thioredoxin reductase 1, cytoplasmic (Rattus norvegicus), O89049; purified TrxR1 substrate turnover, NADPH consumption readout; note: nearly all actives have a fitted effect of over 50% in size
#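 Rat TrxR1, dispensed at 90 nM, was prereduced with 400 uM NADPH (final) for 5 min at ~22 deg C, then incubated with compound 15 min before 400 uM selenite. A first-read NADPH fluorescence drop versus no-compound background flagged substrates.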
# GLP-1R agonist – qHTS of GLP-1 Receptor Agonists. Glucagon-like peptide 1 receptor (Homo sapiens), P43220. HEK293 GLP-1R CRE-luciferase, luminescence, 4-6 h; cells express a hypersensitive GLP-1R form. Potency, µM (titrated, usually from 45.6 µM), usual class: activators. 0.007% of 380,000 active. AID 624172, 2012
# GLP1R inv ag – qHTS of GLP-1 Receptor Inverse Agonists (Inhibition Mode). AID 624417, 2012. 1.6% of 410,000 active. HEK293 GLP-1R CRE-luciferase, luminescence, 24 h; GLP-1R form is constitutively active. Potency, µM (top dose mostly 38.3 µM), most hits filed as inhibitors. Glucagon-like peptide 1 receptor (Homo sapiens), P43220; note: nearly all actives have a fitted effect of over 55% in size
#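 GLP-1R inverse agonism mode: basal reporter luminescence in engineered HEK293 cells measured after one day of compound exposure at 37 deg C, with a 12 min room-temperature detection step.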
# TrxR1 inh – qHTS Assay for Inhibitors of Mammalian Selenoprotein Thioredoxin Reductase 1 (TrxR1): qHTS; Thioredoxin reductase 1, cytoplasmic (Rattus norvegicus), O89049; recombinant rTrxR1, NADPH fluorescence consumption, selenite substrate; Potency, µM (highest dose often 114 µM), hits mostly inhibitors; 1% of 390,000 active; AID 588453, 2011; note: nearly all actives have a fitted effect of over 65% in size
#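 Rat TrxR1 (90 nM in the dispensed reagent) was pre-reduced with 400 uM NADPH for 5 min at room temperature, then incubated with compound for 15 min. After 400 uM selenite was added, NADPH fluorescence (Ex 340/Em 450 nm) was followed for 8 min.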
# A number is an active result; - = inactive; ? = inconclusive; . = no result shown; [ ] = dose if it differs, or a comment. An excerpt weighted towards active compounds, which were near 2.7% of everything screened. Calls come from the whole dose curve; as a rule, active = well fitted curve in the direction sought with a large enough effect; inconclusive = small, poorly fitted or top-dose-only effect, or another doubt; inactive = no such curve, though single readings can be large; an effect the other way counts as inactive or inconclusive.
SMILES,IDH1 R132H inh,HEK293 tox,TrxR1 substrate,GLP-1R agonist,GLP1R inv ag,TrxR1 inh
Cc1cccc(N2CCN(C(=O)Nc3ccc(F)cc3)CC2C)c1 (stereo unspecified),-,-,-,.,?,-
Cc1cc(N2CCCC2)nc2ccc(NC(=S)NCCCOC(C)C)cc12,-,-,-,-,?,45µM
C/C(=N\NC(=O)c1ccccc1OCc1ccc(F)cc1)c1ccccn1,-,?,-,-,5µM,-
CCOC(=O)N1CCN(Cc2c(O)ccc3ccccc23)CC1,-,-,-,-,-,12.6µM
CC(=O)N1CCN(Cc2nc(C(c3ccccc3)c3ccccc3)no2)CC1,-,-,-,-,-,-
Cc1ccc(NC(=O)c2ccc(NCCCN3CCC(C)CC3)c([N+](=O)[O-])c2)cc1F,-,-,-,-,-,-
CC1=C(c2ccc(C)cc2)S(=O)(=O)NC1=NCCCN1CCN(c2ccc(F)cc2)CC1,-,-,-,.,11µM,-
CCCC(=O)NC(c1ccc2c(c1)OCO2)c1cc(Cl)c2cccnc2c1O (stereo unspecified),-,-,-,-,4µM,-
C=C1C=C(C)n2ncc(C(=O)Nc3ccc(C)cn3)c2N1,.,.,-,.,.,-
CC(=O)N1CCCc2cc(S(=O)(=O)N(C)CC(=O)Nc3ccc(F)c(Cl)c3)ccc21,-,-,-,.,-,-
Cc1ccc(-c2nn(C)c(=O)c3ccccc23)cc1S(=O)(=O)NCCCN(C)C,.,-,-,.,-,-
CCN(Cc1ccccc1)C(=O)CN1C(=O)COc2ccc(S(=O)(=O)N(CC)CC)cc21,-,-,-,-,?,-
O=C(Nc1ccccc1C(=O)Nc1ccc(Br)cn1)c1ccccc1Cl,-,-,-,-,10µM,-
N#CC(c1ccc(F)cc1)c1ccc(C(=O)c2ccc(F)cc2)cc1 (stereo unspecified),-,-,-,-,?,-
O/N=C(/CI)c1ccc2ccccc2c1,.,.,-,.,.,?
CCn1c(SCC(=O)c2ccc3c(c2)OCCO3)nnc1-c1ccco1,-,-,-,-,?,50µM
CCN1CCN(C(c2ccc(OC)cc2)c2c(O)cc(C)n(CCOC)c2=O)CC1 (stereo unspecified),-,-,-,.,-,14.1µM
CCOC(=O)Cn1nc(-c2ccc(F)cc2)cc(Cc2ccccc2)c1=O,-,-,-,-,11.2µM,-
O=C(NCc1ccccc1CN1CCCC1)c1ccc(S(=O)(=O)Nc2ccccc2F)cc1,-,-,.,-,-,.
O=C(O)CCC(=O)c1ccc2c(c1)OCCO2,-,-,-,-,-,-
CN(CC(=O)Nc1ccc(F)c(F)c1F)C(=O)C1CCCN1C(=O)c1cccs1 (stereo unspecified),-,-,.,-,-,.
COc1ccc(-c2nc(N3CCN(S(=O)(=O)c4ccc(F)cc4)CC3)c3ccccc3n2)cc1,.,.,-[0.457 µM],.,.,-
Cc1onc(-c2ccccc2Cl)c1C(=O)NCc1ccco1,-,-,-,-,-,50µM
COc1ccc(NC(=O)N/C=C/c2ccco2)cc1,-,-,-,-,-,?
CCn1nnnc1SCC(=O)N(C1CCCCC1)C1CCCCC1,-,-,-,-,8.9µM,-
SMILES,IDH1 R132H inh,HEK293 tox,TrxR1 substrate,GLP-1R agonist,GLP1R inv ag,TrxR1 inh
CC(C)(C)c1ccc(NC(=O)COC(=O)C2(C)CC2(Cl)Cl)cc1 (stereo unspecified),-,-,-,-,3.55µM,-
Cc1ccc(C(=O)N(Cc2ccccc2)C(C)(C)C)cc1C,-,-,-,-,7.1µM,-
COc1ccc(C(=O)/C=C/c2cn(CC(O)CN3CCCCCC3)c3ccccc23)cc1OC (stereo unspecified),-,-,-,.,-,40µM
COc1ccc(O)c(/C=N/NC(=S)NCCc2ccccc2)c1,-,-,-,-,2.2µM,-
COc1ccccc1NC(C)C(=O)c1c(C)[nH]c2ccccc12 (stereo unspecified),.,.,-,.,.,-
Cc1cc(C(=O)O)c2c(=O)n(C)c(=O)n(C)c2n1,-,-,-,-,-,-
CCOC(=O)Nc1ccc(/C=C/c2ccnc3ccccc23)cc1,.,.,-,.,.,-[0.0914 µM]
O=C1CC(N(Cc2cccs2)C(=O)Nc2ccccc2)C(=O)N1c1ccc(Cl)cc1 (stereo unspecified),-,-,-,-,8.9µM,-
CN1CCN(CC2(O)CCN(S(=O)(=O)c3ccc(Cl)cc3)CC2)CC1,-,-,-,-,0.89µM,-
COc1ccc(Br)cc1/C=N/NC(=O)CNC(=O)C1COc2ccccc2O1 (stereo unspecified),-,-,-,-,?,-
COC(=O)c1ccc(CN(Cc2ccc(OC)c(OC)c2)S(=O)(=O)c2ccc(F)c(C(=O)Nc3cc(C)ccc3C)c2)cc1,-,-,-,.,-,-
Cc1ccc(CNC(=O)c2ccc(-c3nc(CN4CCc5ccccc54)c(C)o3)cc2)cc1,-,-,-,-,-,-
Cc1ccc(C(C)(C)C)cc1S(=O)(=O)Nc1nc2ccccc2nc1Cl,-,-,-,-,10µM,-
Cc1nn(-c2cccc(Cl)c2)c2nc(-c3ccco3)cc(C(=O)O)c12,-,-,-,-,-,50.1µM
Cc1nc(C(=O)NNC(=O)c2c(-c3c(Cl)cccc3Cl)noc2C)cs1,-,8.9µM,-,-,5.6µM,-
O=C(Cc1ccccc1)NCCS(=O)(=O)N1CCN(c2cccc(Cl)c2)CC1,-,-,-,-,?,-
CCc1ccccc1NC(=O)c1ccc(CN2CCC(Cc3ccccc3)CC2)cc1,-,?,-,-,8.9µM,-
Cc1ccc(Cl)cc1NS(=O)(=O)c1ccc2oc(=O)c3ncn(C)c3c2c1,-,?,-,.,-,-
Cc1ccc(C2(c3ccccc3)NC(=O)N(CC(=O)NCc3ccccc3)C2=O)cc1C (stereo unspecified),-,-,-,-,6.3µM,-
O=C1/C(=C/c2ccc(Cl)cc2)SC(=S)N1CCC(=O)N1CCCCC1CCO (stereo unspecified),-,?,-,-,?,-
Cc1ccc(-n2nc(C(=O)N3CCN(c4cc(Cl)ccc4C)CC3)c3c4ccccc4n(C)c3c2=O)cc1,.,-,-,.,-,-
